Data as given in PubChem BioAssay (EPA / NIEHS).
Inconclusive results are not listed. Activity calls are given as the source filed them. Rule for the calls, unless noted: active = hit-call score of the fitted dose curve at least 0.9, where 1 is the maximum; inconclusive = response in the unintended direction; inactive = score below 0.9.

Target: Nuclear receptor subfamily 1 group I member 2 (Homo sapiens) (UniProt O75469)
Experiment: NVS_NR_hPXR: NovaScreen (NVS) Nuclear Receptor Binding Assay for human Pregnane X Receptor (PXR) (AID 2283365);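 note: a drop in FRET signal versus DMSO baseline means the compound binds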
Summary of the method: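 Binding was measured by time-resolved fluorescence resonance energy transfer after a 2 h exposure of extracted human PXR protein without cells. Compounds were first tested at 25 uM in duplicate, with concentration series for actives; DMSO defined baseline.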

Sequence of Nuclear receptor subfamily 1 group I member 2 (Homo sapiens) (O75469 whole entry, looked up): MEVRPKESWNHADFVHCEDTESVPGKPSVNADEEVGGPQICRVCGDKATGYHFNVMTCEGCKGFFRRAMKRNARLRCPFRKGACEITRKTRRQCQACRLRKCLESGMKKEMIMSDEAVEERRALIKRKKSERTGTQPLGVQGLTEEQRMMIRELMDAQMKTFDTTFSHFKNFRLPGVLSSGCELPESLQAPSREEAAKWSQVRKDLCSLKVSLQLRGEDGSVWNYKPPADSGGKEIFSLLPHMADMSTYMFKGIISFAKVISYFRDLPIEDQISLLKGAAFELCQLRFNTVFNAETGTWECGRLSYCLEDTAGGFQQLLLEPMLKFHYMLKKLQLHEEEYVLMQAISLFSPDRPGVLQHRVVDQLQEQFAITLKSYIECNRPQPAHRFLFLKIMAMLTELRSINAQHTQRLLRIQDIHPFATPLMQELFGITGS

SMILES	outcome
C=C1CC[C@H]2C[C@@H]1C2(C)C	inactive
COC(=O)[C@]1(C)CCC[C@@]2(C)[C@H]1CC=C1C=C(C(C)C)CC[C@@H]12	inactive
O=C(OCc1ccccc1)c1ccccc1	inactive

Target: human Norepinephrine Transporter (NET), SLC6A2 (gene 6530) (UniProt P23975)
Experiment: NVS_TR_hNET: NovaScreen (NVS) Transporter Assay for human Norepinephrine Transporter (NET) (AID 2283377);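 note: cell-free membrane protein extracted from CHO cells expressing human NET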;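 for AC50: displacement of radioligand from human NET seen as loss of scintillation signal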
Summary of the method: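 Single-concentration duplicate screen at 25 uM, then concentration-response for actives; displacement of specific radioligand from human NET in CHO membrane extracts, filter-based scintillation detection at 1 h relative to DMSO.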

Sequence of human Norepinephrine Transporter (NET), SLC6A2 (gene 6530) (P23975 whole entry, looked up): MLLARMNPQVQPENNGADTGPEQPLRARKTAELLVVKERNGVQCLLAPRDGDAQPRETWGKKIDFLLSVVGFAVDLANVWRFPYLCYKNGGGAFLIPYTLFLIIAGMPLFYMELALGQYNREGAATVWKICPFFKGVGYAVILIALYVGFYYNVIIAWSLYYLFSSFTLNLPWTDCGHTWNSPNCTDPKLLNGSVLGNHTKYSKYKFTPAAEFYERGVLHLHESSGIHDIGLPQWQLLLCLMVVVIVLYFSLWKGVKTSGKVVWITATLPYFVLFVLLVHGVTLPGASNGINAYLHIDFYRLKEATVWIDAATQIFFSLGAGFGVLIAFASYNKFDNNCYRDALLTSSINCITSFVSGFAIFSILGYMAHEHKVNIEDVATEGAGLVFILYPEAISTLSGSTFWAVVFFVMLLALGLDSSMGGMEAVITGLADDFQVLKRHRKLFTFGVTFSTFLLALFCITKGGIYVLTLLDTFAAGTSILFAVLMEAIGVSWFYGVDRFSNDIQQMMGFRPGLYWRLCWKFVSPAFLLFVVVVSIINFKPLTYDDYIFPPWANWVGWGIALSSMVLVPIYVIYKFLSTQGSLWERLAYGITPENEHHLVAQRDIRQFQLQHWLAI

SMILES	outcome	AC50
CCC(C)=NO	inactive	–
Oc1cccc2ccccc12	–	21 µM (active)
CN(C)c1ccc(C(c2ccccc2)c2ccc(N(C)C)cc2)cc1	–	31.7 µM (active)

Target: Estrogen receptor beta (Homo sapiens) (UniProt Q92731)
Experiment: OT_ER_ERbERb_1440: Odyssey Thera (OT) 24-hour HEK293T Protein-Complementation Assay for Estrogen Receptor-beta/-beta Homodimer (AID 2283380);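 note: fluorescence gain from ER beta LBD homodimer complementation read by laser scanning cytometry; scored as signal increase over DMSO baseline for both agonists and antagonists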
Summary of the method: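 Fluorescence increase, nuclear for agonists or whole-cell for antagonists, relative to DMSO vehicle, quantified by laser scanning cytometer after fixation and Draq5 staining. Readout from 24 h treatment of HEK293T cells carrying complementation-paired ER beta LBD (aa 310-547).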

Sequence of Estrogen receptor beta (Homo sapiens) (Q92731 whole entry, looked up, the tested form may be a part): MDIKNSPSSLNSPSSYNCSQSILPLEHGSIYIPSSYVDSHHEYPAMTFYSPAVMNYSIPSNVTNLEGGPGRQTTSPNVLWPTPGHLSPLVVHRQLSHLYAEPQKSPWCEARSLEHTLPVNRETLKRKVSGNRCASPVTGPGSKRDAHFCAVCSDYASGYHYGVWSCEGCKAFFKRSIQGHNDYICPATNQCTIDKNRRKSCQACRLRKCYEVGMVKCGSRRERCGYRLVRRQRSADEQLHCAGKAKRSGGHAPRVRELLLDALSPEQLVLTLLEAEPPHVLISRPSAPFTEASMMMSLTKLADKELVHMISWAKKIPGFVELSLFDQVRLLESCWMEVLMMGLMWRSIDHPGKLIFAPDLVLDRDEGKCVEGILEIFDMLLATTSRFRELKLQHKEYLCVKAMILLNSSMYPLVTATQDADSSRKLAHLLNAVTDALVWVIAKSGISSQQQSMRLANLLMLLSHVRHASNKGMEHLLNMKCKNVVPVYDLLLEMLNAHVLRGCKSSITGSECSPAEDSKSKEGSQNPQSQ

SMILES	outcome	AC50
O=C(O)/C=C/C(=O)O	inactive	–
CCCCCCC1CCC(=O)O1 (stereo not drawn)	inactive	–
CCC(C)=NO	inactive	–
C=C1CC[C@H]2C[C@@H]1C2(C)C	inactive	–
COC(=O)[C@]1(C)CCC[C@@]2(C)[C@H]1CC=C1C=C(C(C)C)CC[C@@H]12	inactive	–
Cc1cc2nc3c(=O)[nH]c(=O)nc-3n(C[C@H](O)[C@H](O)[C@H](O)CO)c2cc1C	–	24.1 µM (active)
c1ccc(CNc2ncnc3nc[nH]c23)cc1	inactive	–
Oc1cccc2ccccc12	–	49.2 µM (active)
CCCCCC[C@@H](O)C/C=C\CCCCCCCC(=O)O	inactive	–

Target: Estrogen receptor (Homo sapiens) (UniProt P03372)
Experiment: OT_ERa_GFPERaERE_0480: Odyssey Thera (OT) 8-hour HeLa Transcription Induction Assay for Estrogen Receptor (AID 2283381; active = hit-call score of the fitted dose curve at least 0.9, where 1 is the maximum; inactive = score below 0.9)
Summary of the method: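 GFP-ERE reporter, HeLa, 8 h exposure. Readout: fluorescence microscopy, high-content image analysis. Fit direction positive vs DMSO negative control.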

Sequence of Estrogen receptor (Homo sapiens) (P03372 whole entry, looked up): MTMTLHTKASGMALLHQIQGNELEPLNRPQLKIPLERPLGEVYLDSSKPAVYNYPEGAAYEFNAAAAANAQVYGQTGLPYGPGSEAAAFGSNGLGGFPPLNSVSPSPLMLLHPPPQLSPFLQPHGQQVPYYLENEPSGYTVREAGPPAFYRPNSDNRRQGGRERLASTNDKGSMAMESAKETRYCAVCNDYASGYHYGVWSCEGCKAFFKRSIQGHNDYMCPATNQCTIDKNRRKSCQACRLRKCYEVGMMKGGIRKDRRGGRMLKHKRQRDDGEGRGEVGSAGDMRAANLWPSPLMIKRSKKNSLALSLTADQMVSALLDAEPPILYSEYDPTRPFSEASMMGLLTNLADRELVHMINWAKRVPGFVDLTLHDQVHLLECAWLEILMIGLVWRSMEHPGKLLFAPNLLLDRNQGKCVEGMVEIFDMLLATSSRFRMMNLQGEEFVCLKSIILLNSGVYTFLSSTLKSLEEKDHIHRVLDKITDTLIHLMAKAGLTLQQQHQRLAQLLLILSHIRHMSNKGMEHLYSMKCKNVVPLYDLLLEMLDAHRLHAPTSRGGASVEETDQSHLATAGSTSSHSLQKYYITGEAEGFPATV

SMILES	outcome
CCO[Si](CCCN)(OCC)OCC	inactive
CCCCCCC1CCC(=O)O1 (stereo not drawn)	inactive
C=C1CC[C@H]2C[C@@H]1C2(C)C	inactive

Target: Estrogen receptor (Homo sapiens) (UniProt P03372)
Experiment: OT_ERa_GFPERaERE_0120: Odyssey Thera (OT) 2-hour HeLa Transcription Induction Assay for Estrogen Receptor (AID 2283382)
Summary of the method: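 Fluorescence microscopy read-out: inducible fluorescent protein reporter in HeLa cells, imaged 2 h post-dose. Signal increase over DMSO negative control fitted as single primary endpoint via high content image analysis.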

SMILES	outcome
CCO[Si](CCCN)(OCC)OCC	inactive
CCCCCCC1CCC(=O)O1 (stereo not drawn)	inactive
C=C1CC[C@H]2C[C@@H]1C2(C)C	inactive

Target: Bile acid receptor (Homo sapiens) (UniProt Q96RI1)
Experiment: OT_FXR_FXRSRC1_0480: Odyssey Thera (OT) 8-hour HEK293T Protein-Complementation Assay for Farnesoid X receptor/SRC-1 Co-activator (AID 2283383)
Summary of the method: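 Fluorescence intensity read-out, 8 h post-dose, HEK293T protein-fragment complementation; FXR bait and SRC-1 prey each linked to reporter fragments. Activity scored as signal increase over DMSO negative control.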

Sequence of Bile acid receptor (Homo sapiens) (Q96RI1 whole entry, looked up): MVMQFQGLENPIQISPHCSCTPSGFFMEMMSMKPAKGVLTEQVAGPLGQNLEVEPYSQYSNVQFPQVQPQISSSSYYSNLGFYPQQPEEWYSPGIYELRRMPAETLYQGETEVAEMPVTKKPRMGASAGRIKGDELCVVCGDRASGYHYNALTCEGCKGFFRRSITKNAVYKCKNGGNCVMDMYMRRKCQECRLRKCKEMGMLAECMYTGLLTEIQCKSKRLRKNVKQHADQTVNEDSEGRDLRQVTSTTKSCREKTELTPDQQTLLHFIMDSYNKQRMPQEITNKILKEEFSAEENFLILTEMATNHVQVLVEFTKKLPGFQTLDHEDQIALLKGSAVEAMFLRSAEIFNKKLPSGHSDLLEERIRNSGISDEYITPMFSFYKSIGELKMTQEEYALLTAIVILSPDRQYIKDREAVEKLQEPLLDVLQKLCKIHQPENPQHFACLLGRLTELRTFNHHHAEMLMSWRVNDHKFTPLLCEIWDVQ

SMILES	AC50	outcome
COC(=O)[C@]1(C)CCC[C@@]2(C)[C@H]1CC=C1C=C(C(C)C)CC[C@@H]12	12.7 µM (active)	–
Cc1cc2nc3c(=O)[nH]c(=O)nc-3n(C[C@H](O)[C@H](O)[C@H](O)CO)c2cc1C	37.3 µM (active)	–
O=C(OCc1ccccc1)c1ccccc1	–	inactive
CCCCCC[C@@H](O)C/C=C\CCCCCCCC(=O)O	74.3 µM (active)	–

Target: Retinoic acid receptor RXR-alpha (Homo sapiens) (UniProt P19793)
Experiment: OT_NURR1_NURR1RXRa_1440: Odyssey Thera (OT) 24-hour HEK293T Protein Complementation Assay for Nurr1/retinoid X receptor (RXR) (AID 2283386)
Summary of the method: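 Fluorescence PCA read-out; HEK293T; 24 h post-dose; bait/prey fused to reporter fragments; gain-of-signal fit vs DMSO negative control.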

Sequence of Retinoic acid receptor RXR-alpha (Homo sapiens) (P19793 whole entry, looked up): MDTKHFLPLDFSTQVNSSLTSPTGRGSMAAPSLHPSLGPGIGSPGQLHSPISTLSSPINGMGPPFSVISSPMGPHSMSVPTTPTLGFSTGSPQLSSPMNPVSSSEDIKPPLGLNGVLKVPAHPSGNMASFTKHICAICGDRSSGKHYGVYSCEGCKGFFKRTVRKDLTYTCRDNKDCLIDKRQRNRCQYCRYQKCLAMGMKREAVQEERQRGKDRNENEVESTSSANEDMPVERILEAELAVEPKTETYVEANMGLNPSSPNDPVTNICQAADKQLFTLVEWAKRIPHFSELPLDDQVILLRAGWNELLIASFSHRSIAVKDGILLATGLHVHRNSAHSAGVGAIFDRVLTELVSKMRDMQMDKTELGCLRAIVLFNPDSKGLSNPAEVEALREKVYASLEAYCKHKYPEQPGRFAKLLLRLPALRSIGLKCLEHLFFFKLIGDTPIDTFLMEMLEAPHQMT

SMILES	outcome	AC50
CCC(C)=NO	inactive	–
COC(=O)[C@]1(C)CCC[C@@]2(C)[C@H]1CC=C1C=C(C(C)C)CC[C@@H]12	inactive	–
Cc1cc2nc3c(=O)[nH]c(=O)nc-3n(C[C@H](O)[C@H](O)[C@H](O)CO)c2cc1C	–	11 µM (active)
Oc1cccc2ccccc12	inactive	–
CCCCCC[C@@H](O)C/C=C\CCCCCCCC(=O)O	inactive	–
CC[N+](CC)(CC(=O)Nc1c(C)cccc1C)Cc1ccccc1 (tested in a mixture with another compound)	inactive	–

Target: Peroxisome proliferator-activated receptor gamma (Homo sapiens) (UniProt P37231)
Experiment: OT_PPARg_PPARgSRC1_0480: Odyssey Thera (OT) 8-hour Protein-Complementation Assay for Peroxisome Proliferator-activated Receptor Gamma / SRC-1 Co-activator (AID 2283387);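 note: nuclear to cytoplasmic split Venus YFP fluorescence ratio reporting PPARg SRC-1 interaction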
Summary of the method: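 Read-out: 488 nm N/C fluorescence ratio from complemented Venus YFP fragments, ≥350 cells per image, gain-of-signal fitted against DMSO baseline. Fusions of PPARg/SRC-1 with IFP1/IFP2 expressed transiently in HEK293T; compounds applied 8 h.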

Sequence of Peroxisome proliferator-activated receptor gamma (Homo sapiens) (P37231 whole entry, looked up): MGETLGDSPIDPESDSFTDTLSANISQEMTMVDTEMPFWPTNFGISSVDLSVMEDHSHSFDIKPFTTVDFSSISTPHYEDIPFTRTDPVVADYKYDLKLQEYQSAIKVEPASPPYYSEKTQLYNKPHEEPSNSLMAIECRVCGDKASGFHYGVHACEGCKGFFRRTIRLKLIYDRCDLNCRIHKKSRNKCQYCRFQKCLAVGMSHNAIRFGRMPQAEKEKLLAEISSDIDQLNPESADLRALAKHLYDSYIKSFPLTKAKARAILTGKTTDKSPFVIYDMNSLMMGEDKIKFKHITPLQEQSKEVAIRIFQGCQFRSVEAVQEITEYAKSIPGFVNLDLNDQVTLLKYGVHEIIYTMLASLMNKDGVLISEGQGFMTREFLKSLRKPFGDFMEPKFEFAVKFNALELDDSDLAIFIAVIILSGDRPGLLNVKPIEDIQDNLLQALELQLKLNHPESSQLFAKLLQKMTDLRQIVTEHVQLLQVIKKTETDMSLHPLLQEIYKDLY

SMILES	outcome
O=S(=O)(O)c1cccc2ccccc12	inactive
CCO[Si](CCCN)(OCC)OCC	inactive
CCCCCCC1CCC(=O)O1 (stereo not drawn)	inactive
C=C1CC[C@H]2C[C@@H]1C2(C)C	inactive
O=C(OCc1ccccc1)c1ccccc1	inactive
CCCCCC[C@@H](O)C/C=C\CCCCCCCC(=O)O	inactive
CC[N+](CC)(CC(=O)Nc1c(C)cccc1C)Cc1ccccc1 (tested in a mixture with another compound)	inactive

Target: Peroxisome proliferator-activated receptor gamma (Homo sapiens) (UniProt P37231)
Experiment: OT_PPARg_PPARgSRC1_1440: Odyssey Thera (OT) 24-hour Protein-Complementation Assay for Peroxisome Proliferator-activated Receptor Gamma/ SRC-1 Co-activator (AID 2283388);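 note: nuclear to cytoplasmic ratio of reconstituted Venus YFP fluorescence in fixed imaged cells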
Summary of the method: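 Transient HEK293T, YFP fragments 1-158/159-239 (mutant IFP1/IFP2) fused to PPARg/SRC-1; 24 h dosing; fix 4% formaldehyde, Draq5; Opera imaging 488/635 nm; N/C ratio, gain vs DMSO.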

SMILES	outcome
CCO[Si](CCCN)(OCC)OCC	inactive
CCCCCCC1CCC(=O)O1 (stereo not drawn)	inactive
C=C1CC[C@H]2C[C@@H]1C2(C)C	inactive
O=C(OCc1ccccc1)c1ccccc1	inactive
CCCCCC[C@@H](O)C/C=C\CCCCCCCC(=O)O	inactive
CC[N+](CC)(CC(=O)Nc1c(C)cccc1C)Cc1ccccc1 (tested in a mixture with another compound)	inactive

System: not listed separately
Experiment: ATG_XTT_Cytotoxicity: Cytotoxicity Assessment in the Attagene TRANS-FACTORIAL HepG2 Assay (AID 2283584)
Summary of the method: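 Transfect HepG2 with GAL4-UAS reporter units, dose compound, incubate 24 h, then measure viable cell number by XTT. Fit concentration response against DMSO baseline.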

SMILES	outcome
O=C1CCCCCCCCCCCCCC1	inactive
CCCCCCC(O)CCCCCCCCCCC(=O)OC (stereo not drawn)	inactive
C=CCOCC(CC)(CO)COCC=C	inactive
CN1CCCC1	inactive
CCCCCCC1CCC(=O)O1 (stereo not drawn)	inactive
CCC(=O)OCc1ccc(OC)cc1	inactive
C=C1CC[C@H]2C[C@@H]1C2(C)C	inactive
COC(=O)[C@]1(C)CCC[C@@]2(C)[C@H]1CC=C1C=C(C(C)C)CC[C@@H]12	inactive
Cc1cc(-n2nc3ccc(Cl)cc3n2)c(O)c(C(C)(C)C)c1	inactive
O=C(OCc1ccccc1)c1ccccc1	inactive
c1ccc(CNc2ncnc3nc[nH]c23)cc1	inactive
NC(=O)c1ccc(N)cc1	inactive
CC(=O)Nc1c(I)c(NC(C)=O)c(I)c(C(=O)O)c1I	inactive
CC(C)=CCOC(=O)c1ccccc1	inactive
CNC[C@H](O)[C@@H](O)[C@H](O)[C@H](O)CO	inactive
c1ccc2c(c1)Oc1ccccc1S2	inactive
CCCCCC[C@@H](O)C/C=C\CCCCCCCC(=O)O	inactive

System: not listed separately
Experiment: TOX21_p53_BLA_p2_viability: Viability Assessment in the Tox21 HCT-116 p53 Agonism Beta-lactamase Assay, Phase 2 (AID 2283591);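 note: compound exposure lasted 16 h at 37 °C; actives lower the ATP signal meaning cytotoxicity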
Summary of the method: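 Cytotoxicity readout: CellTiter-Glo ATP luminescence, 30 min at room temperature, after the beta-lactamase read. Cells were HCT116 exposed 16 h at 37C to compounds pin-transferred at 217-fold dilution from DMSO stocks.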

SMILES	outcome	AC50
CCCCCCC(O)CCCCCCCCCCC(=O)OC (stereo not drawn)	inactive	–
COC(=O)c1ccccc1	inactive	–
O=S(=O)(O)c1cccc2ccccc12	inactive	–
C/C=C(\C)C(=O)OCC/C=C\CC	inactive	–
C=CCOCC(CC)(CO)COCC=C	inactive	–
CN1CCCC1	inactive	–
CCO[Si](CCCN)(OCC)OCC	inactive	–
CCCCCCC1CCC(=O)O1 (stereo not drawn)	inactive	–
CCC(=O)OCc1ccc(OC)cc1	inactive	–
CCc1cc(C(N)=S)ccn1	inactive	–
CCC(C)=NO	inactive	–
CCCCCC1CCCC(=O)O1 (stereo not drawn)	inactive	–
COC(=O)[C@]1(C)CCC[C@@]2(C)[C@H]1CC=C1C=C(C(C)C)CC[C@@H]12	inactive	–
Cc1cc2nc3c(=O)[nH]c(=O)nc-3n(C[C@H](O)[C@H](O)[C@H](O)CO)c2cc1C	inactive	–
CCCCCCC1CCCC(=O)O1 (stereo not drawn)	inactive	–
c1ccc(CNc2ncnc3nc[nH]c23)cc1	inactive	–
NC(=O)c1ccc(N)cc1	inactive	–
CC(C)=CCOC(=O)c1ccccc1	inactive	–
CC(C)(C)NC(=O)[C@@H]1CN(Cc2cccnc2)CCN1C[C@@H](O)C[C@@H](Cc1ccccc1)C(=O)N[C@H]1c2ccccc2C[C@H]1O	–	36.3 µM (active)
Oc1cccc2ccccc12	inactive	–
C=CN1CCCCCC1=O	inactive	–
Oc1ccc(Oc2ccccc2)cc1	inactive	–
CC(=O)CCc1ccccc1	inactive	–
CNC[C@H](O)[C@@H](O)[C@H](O)[C@H](O)CO	inactive	–
CN(C)c1ccc(C(c2ccccc2)c2ccc(N(C)C)cc2)cc1	inactive	–
c1ccc2c(c1)Oc1ccccc1S2	inactive	–
CCCCCC[C@@H](O)C/C=C\CCCCCCCC(=O)O	inactive	–
